# Test results reported in the supplement of paper PMC8866396.
# ± gives the standard deviation of the averaged measurements.
# Legend:
# [1] = system: IL-6-GFP PC-9GR; assay: cell viability (CCK-8 OD) relative to DMSO control (fraction of control); higher = more viable cells; conditions: compound concentration: 10 uM; treatment time: 48 h
# In short: (§1)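 PC-9 and PC-9GR lung cancer cells carrying a lentiviral construct that overexpresses IL-6-GFP were seeded in 96-well plates at 3000 cells/well. Every compound in a purchased 510-compound library was applied at a final 10 μM for 48 h, and a parallel set of plates was kept for GFP imaging. Cell viability was read by CCK-8 absorbance, taking each well's optical density as a ratio to the vehicle control well. Two independent replicates were run.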
# [2] = system: IL-6-GFP PC-9; assay: as above; conditions: compound concentration: 10 uM; treatment time: 48 h
# In short: as §1
SMILES,cell viability [1],cell viability [2]
Nc1ccn(C2OC(CO)C(O)C2(F)F)c(=O)n1 (stereo not drawn) [Gemcitabine],0.5847 ± 0.0053,0.5589 ± 0.0046
CS(=O)(=O)O.N#CC1(c2ccc(NC(=O)c3cccnc3NCc3ccncc3)cc2)CCCC1,1.32 ± 0.072,0.887 ± 0.084
C=CC1CC1(NC(=O)C1CC(Oc2ncc(OC)c3ccc(Cl)cc23)CN1C(=O)C(NC(=O)OC(C)(C)C)C(C)(C)C)C(=O)NS(=O)(=O)C1CC1 (stereo not drawn) [Asunaprevir],1.24 ± 0.26,1.05 ± 0.46
C=C1CCC2C(C)(CO)C(O)CCC2(C)C1C/C=C1\C=COC1=O (stereo not drawn) [Dehydroandrographolide],1.17 ± 0.35,1.24 ± 0.12
